The list is not random: actives were taken first. Their share in the collection is about 19%.
TDP1 inh: blocks human tyrosyl-DNA phosphodiesterase 1; Potency, µM (series often up to 130 µM), without a hit: top-dose activity change, negative = inhibition, most hits filed as inhibitors; AID 485290; 350,000 tested, 0.28% active; Q9NUW8; recombinant TDP1, AlphaScreen DNA substrate cleavage; note: potency is the fitted concentration of half-maximal effect; % is set by controls: 0 for no effect and ±100 for the full control effect; nearly all actives have a fitted effect of over 40% in size
Target sequence (Q9NUW8 whole entry, looked up): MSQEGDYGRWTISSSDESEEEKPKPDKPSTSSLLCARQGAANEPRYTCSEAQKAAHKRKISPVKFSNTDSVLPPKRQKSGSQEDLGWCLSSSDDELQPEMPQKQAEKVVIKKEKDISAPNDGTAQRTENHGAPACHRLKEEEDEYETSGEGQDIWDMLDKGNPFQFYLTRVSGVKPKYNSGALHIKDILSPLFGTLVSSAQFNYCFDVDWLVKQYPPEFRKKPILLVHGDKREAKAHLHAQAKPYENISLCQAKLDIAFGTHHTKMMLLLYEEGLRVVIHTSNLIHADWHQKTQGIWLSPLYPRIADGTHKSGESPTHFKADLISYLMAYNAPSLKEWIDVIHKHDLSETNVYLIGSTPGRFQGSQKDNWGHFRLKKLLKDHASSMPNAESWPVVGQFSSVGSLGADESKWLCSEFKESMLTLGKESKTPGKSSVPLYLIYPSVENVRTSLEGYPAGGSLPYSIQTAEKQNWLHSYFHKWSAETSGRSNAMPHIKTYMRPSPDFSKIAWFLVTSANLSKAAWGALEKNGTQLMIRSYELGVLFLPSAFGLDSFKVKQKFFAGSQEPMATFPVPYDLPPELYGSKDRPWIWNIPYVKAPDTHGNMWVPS
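AlphaScreen read-out: signal falls as enzyme removes the 3' tyrosine-FITC from a 5'-biotinylated DNA oligo (15 nM, 5 min, RT). Enzyme was E. coli-made recombinant Tdp1 at 1 nM, exposed to compound for 15 min beforehand; beads 10 ug/ml, 10 min.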
DT40 TDP1 no CPT: qHTS for Inhibitors of human tyrosyl-DNA phosphodiesterase 1 (TDP1): qHTS in cells in absence of CPT; DT40 Tdp1-/- hTDP1 cells, no CPT, ATP luminescence, 48 h; Potency, µM (highest dose often 46.2 µM), for inactives: at the highest dose activity change, negative = growth inhibition, actives largely listed as inhibitors; 420,000 tested, 15% active; AID 686978, 2013; note: potency is the fitted concentration of half-maximal effect; % is set by controls: 0 for no effect and ±100 for the full control effect; nearly all actives have a fitted effect of over 55% in size
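Growth kinetics read by CellTiter-Glo luminescence after ≥48 hr at 37 °C. Cells: DT40 Tdp1-/- stably carrying human TDP1, 400 per well, compound exposure in the absence of CPT (DMSO vehicle).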
IL1B secr inh: blocks inflammasome-driven IL-1 beta release; THP-1 LPS/ATP IL-1B secretion, AlphaLISA, 16 h; stronger effect = lower value; activity change, % at 57.5 µM; 360,000 tested, 4.7% active; AID 743279; in the data active = activity change below about -50%; inconclusive = mostly about -30% to -49%; note: % is set by controls: 0 for no effect and ±100 for the full control effect
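THP-1 cells pretreated 1 hr with compounds (up to 57.5 uM final), then stimulated with LPS (250 ng/mL final) plus ATP (1.25 mM final); secreted IL-1B measured by AlphaLISA after 16 hr, decreased signal indicating inhibition.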
TGFb inhibitor: blocks TGF-b signaling; HepG2 CAGA-GFP TGF-b/SMAD3 reporter, GFP fluorescence, 18 h; TGF-beta stimulated, 500 pg/mL final; Potency, µM (titrated, usually from 46.1 µM), for inactives: at the top dose activity, negative = inhibition, actives largely listed as inhibitors; 410,000 tested, 1.2% active; AID 588855; note: potency is the fitted concentration of half-maximal effect; % is set by controls: 0 for no effect and ±100 for the full control effect; nearly all actives have a fitted effect of over 65% in size
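Read-out: total well GFP (ex488/em500-530) summed from mean per-cell fluorescence. Cells: HEPG2 CAGA-GFP, 1% FBS DMEM, 18 h at 37 degrees C with 500 pg/mL final TGF-beta. Unstimulated wells served as the full-inhibition control; stimulated DMSO wells = 0%.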
DT40 TDP1 CPT: growth inhibition of DT40 Tdp1-/-;hTDP1 cells with camptothecin (screen for TDP1 inhibitors). chicken DT40 Tdp1-/-;hTDP1 cells + 20 nM CPT, ATP luminescence, 48 h. Potency, µM (highest dose often 46.2 µM), for inactives: top-dose activity change, negative = growth inhibition, usual class: inhibitors. 420,000 tested, 12% active. AID 686979; note: potency is the fitted concentration of half-maximal effect; % is set by controls: 0 for no effect and ±100 for the full control effect; nearly all actives have a fitted effect of over 55% in size
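Chicken DT40 Tdp1-/- cells stably complemented with human TDP1 were seeded at 400 cells/well in medium containing 20 nM camptothecin, exposed to pin-transferred compounds, and grown at 37 °C for at least 48 hr. Viability was read as ATP luminescence.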
HepG2 tox: counter-screen for TGF-b inhibitors: cytotoxicity in HepG2 cells; Potency, µM (doses to about 46.1 µM), for inactives: at the highest dose activity change, negative = cytotoxicity, most hits filed as cytotoxic; HepG2 CAGA-GFP viability, ATP luminescence, 18 h; 410,000 tested, 0.76% active; AID 588856; note: potency is the fitted concentration of half-maximal effect
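CellTiter-Glo luminescence gave cytotoxicity after 18 hours at 37 degrees C. The cells were HepG2 CAGA-GFP in 1% FBS DMEM, stimulated with 500 pg/mL TGF-beta after compound addition. %Activity was normalised to no-cell wells (complete cell-killing) and DMSO (no toxicity), and curves were fitted and classified.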
Starred values were filed as active, the others as inactive; ? = inconclusive; . = no result shown; ! = a repeat was not active; [ ] = remark or other dose. Unless noted, calls come from the whole dose curve; as a rule, active = well fitted curve in the direction sought with a large enough effect; inconclusive = small, poorly fitted or top-dose-only effect, or another doubt; inactive = no such curve, though single readings can be large; an effect the other way counts as inactive or inconclusive.

SMILES	TDP1 inh	DT40 TDP1 no CPT	IL1B secr inh	TGFb inhibitor	DT40 TDP1 CPT	HepG2 tox
O=C(CCSCCC(=O)NN=Cc1ccccc1O)NN=Cc1ccccc1O	.	-23.7%	29.0	?	-24.3%	-37.4%
Cc1ccc(C)c(N2CCN(C(=O)c3ccc(NC4=NC5CS(=O)(=O)CC5S4)cc3)CC2)c1 (stereo not drawn)	.	-11.6%	-15.3	2.6%	?	-10.6%
O=C(CCNC(=O)c1ccccc1Cl)NNC(=O)c1ccccc1O	.	?	23.0	0.0%	?	-34.9%
O=C(CCCN1CCC(O)(c2ccc(Cl)cc2)CC1)c1ccc(F)cc1	2.7%	16.4µM*!	-68.0*	-0.7%	26.6µM*!	-54.0%
CC(=O)Nc1ccc(OCC(O)Cn2c(C(C)C)nc3ccccc32)cc1 (stereo not drawn)	2.5%	0.8%	0.5	6.6%	9.2%	10.9%
Fc1cccc(-c2nnn3c2nc(NCCc2ccccc2)c2ccccc23)c1	1.3%	-13.9%	.	-32.9%	5.1%	-10.5%
O=C(NCc1ccc(Cl)cc1)C(=O)Nc1cccc(Br)c1	-3.1%[12.3 µM]	-20.7%	.	-0.4%	-26.4%	-0.6%
COC(=O)CCCC(=O)N1CCCC(C(=O)c2ccccc2SC)C1 (stereo not drawn)	.	20.6%	7.5	-4.5%	-2.9%	-3.0%
Cc1ccc(-c2nc(S(=O)(=O)c3ccc(F)cc3)c(N3CCN(c4ccccc4)CC3)o2)cc1	7.4%	-26.9%	.	2.6%	?	-9.8%
Cc1cccc(NC(=O)CSc2nnc3scc(-c4ccccc4)n23)c1	.	20.6µM*	.	-2.4%	?	-17.5%
Cc1cc2c(n1-c1ccc(C(=O)NCc3cccc(Br)c3)cc1)CCC(C)C2 (stereo not drawn)	5.0%	14.6µM*	.	?	?	-32.4%
CCOc1ccc(C2Sc3ccccc3NC3=C2C(=O)OC3)cc1 (stereo not drawn)	5.1%	?	0.0	-17.4%	?	-5.8%
CCc1cccc(NC(=O)Cn2c(=O)n3nc(-c4cccc(F)c4)nc3c3ccccc32)c1	2.6%	4.61µM*	.	-24.3%	3.66µM*	-59.7%
CC(=O)Nc1nonc1-c1nnc(SCc2ccc(Cl)cc2)n1C	3.6%	?	.	1.2%	?	-3.5%
O=C(NC(=S)Nc1cccc(CO)c1)c1ccc(-c2ccccc2)cc1	2.4%	13µM*	-10.1	?	23.1µM*	-34.6%
CC(C)=CC(=O)N1CCCC(N2CCN(c3ccccc3C)CC2)C1 (stereo not drawn)	.	?	14.3	0.9%	11.5%	-6.0%
CCOc1cc(-c2nnc(SCC(=O)Nc3ccc(F)c(F)c3)nc2-c2ccc(OC)c(OCC)c2)ccc1OC	-5.2%	-22.4%	.	-3.1%	-18.3%	-2.8%
CCc1ccc(-n2nc3cc(C)c(NC(=O)c4ccccc4C)cc3n2)cc1	-8.4%	8.2µM*	.	25.8%	?	5.7%
CCn1cc(C(=O)NCc2ccco2)c(=O)c2cc(S(=O)(=O)N3CCCCCC3)ccc21	9.8%	?	-28.2	-3.5%	20.6µM*	-47.4%
CC(/C=N/n1cnnc1)=C\c1ccccc1	4.1%	-8.4%	3.2	5.5%	-14.2%	-20.9%
COc1ccc2c(c1)C(=O)N(c1ccc(C)cc1C)C(=O)C2(C)C	0.1%	?	-11.0	-11.2%	-20.1%	-1.2%
COC(=O)c1cccc(NC(=O)Nc2ccc(Cl)c(Cl)c2)c1	2.0%	?	-85.1*	?	18.4µM*	11.2µM*
O=C(Nc1ccccc1)c1nc[nH]c1C(=O)NCCCCCCNC(=O)c1[nH]cnc1C(=O)Nc1ccccc1	2.1%	8.2µM*	-6.9	-5.1%	7.31µM*	-16.9%
COC(=O)[C@@]1(Cc2ccccc2)[C@H]2c3cc(C(=O)N(C)C)n(Cc4c(CO)[nH]cc(C)c4=O)c3C[C@H]2CN1C(=O)c1ccccc1	9.3%	.	.	.	.	.
O=C(/C(Br)=C/Nc1cc(Cl)ccc1Cl)C(F)(F)F	5.5%	14.6µM*	0.0	?	20.6µM*	-31.1%
SMILES	TDP1 inh	DT40 TDP1 no CPT	IL1B secr inh	TGFb inhibitor	DT40 TDP1 CPT	HepG2 tox
Cc1cc(C)c2[nH]c(=O)c(CN(Cc3cccs3)C(=S)NCC3CCCO3)cc2c1 (stereo not drawn)	9.1%	20.6µM*	-11.0	-16.1%	?	-1.7%
COc1ccc(CCNC(=O)C(=O)c2cn(CC(=O)N3CCCC3)c3ccccc23)cc1OC	.	20.6µM*	-29.7	1.6%	-8.7%	-7.5%
CN1CCN(CCCNC(=O)Cn2c(-c3cccs3)cc3ccccc32)CC1	3.7%	?	.	-12.2%	?	3.8%
CCCOc1ccccc1C(=O)N(Cc1ccco1)C1CCS(=O)(=O)C1 (stereo not drawn)	6.8%	18.4µM*	15.8	0.0%	?	-1.5%
CC(C)Cc1nnc(NC(=O)C23CC4CC(CC(C4)C2)C3)s1	.	18.4µM*	38.3	1.8%	?	-1.1%
COc1ccc(NC(=O)C(=O)N/N=C\c2ccc(CNC(=O)C(=O)Nc3ccc(C)c(C)c3)o2)c(OC)c1	.	9.2µM*	28.0	-7.7%	5.17µM*	-27.5%
CCCCN(c1ccccc1)c1ncnc2c1cnn2-c1ccc(Cl)cc1	2.5%	18.4µM*	.	10.3%	16.4µM*	0.8%
COc1cc(OC)c2c(-c3cccc(-c4ccc(CO)cc4)c3)cc(=O)oc2c1	1.5%[56.1 µM]	0.581µM*	5.0	5.01µM*	1.3µM*	-3.8%
O=C(NCCCN1CCOCC1)c1cc2c([nH]c3ccccc32)c(-c2cccc(Br)c2)n1	.	8.2µM*	-73.3*	?	8.2µM*	-55.3%
CC1=C(C(=O)Nc2ccc(C)cc2C)C(c2ccc([N+](=O)[O-])cc2)n2ncc(C(=O)Nc3ccc(F)cc3)c2N1 (stereo not drawn)	4.2%	8.2µM*	.	-0.9%	8.2µM*	2.1%
O=C(COC(=O)c1cccc(S(=O)(=O)NCc2ccccc2)c1)NCC1CCCO1 (stereo not drawn)	-2.7%	-20.6%	8.0	0.5%	1.2%	-8.6%
CCOC(=O)N1CCN(CC(O)c2c[nH]c3ccccc23)CC1 (stereo not drawn)	.	-23.2%	-25.4	-11.4%	?	-25.8%
COC1C=CC(CNC(=O)c2cc3c(=O)n4cccc(C)c4nc3n2C)(OC)O1 (stereo not drawn)	0.0%	-15.0%	-11.0	3.3%	16.4µM*	-11.6%
CC(NS(=O)(=O)c1ccccc1)C1CC2CCC1C2 (stereo not drawn)	.	-21.2%	-4.0	0.0%	-23.7%	12.6%

High-throughput results as filed in PubChem BioAssay.
